The record followed here is PubChem BioAssay (NCATS).

Structures are written as SMILES. Values joined by “and” are separate entries in the source; they are usually repeats but may differ in a detail not shown here. Identical values can stand only once. Results filed as inconclusive are left out. Active and inactive are the calls of the source. Unless noted, calls follow the shape of the dose curve; as a rule, active = well fitted curve in the direction sought with a large enough effect in the repeat runs; inconclusive = weak or mixed curves; inactive = no such curve, though single readings can be large; an effect the other way counts as inactive or inconclusive.

The target of experiment [1] is Cytochrome P450 2D6 (Homo sapiens) (UniProt P10635). As to the kind of experiment: Cytochrome P450 family 2 subfamily D member 6 (CYP2D6) small molecule antagonists: luciferase biochemical (cell-free) qHTS assay (AID 1645840). Also: nearly all actives have a fitted effect of over 55% in size. The gist of the method:
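P450-Glo CYP2D6 system: proluciferin substrate converted by enzyme to luciferin, read by luminescence proportional to activity. Enzyme-substrate mix with compound 10 min at room temperature, then NADPH regeneration 1 h before detection reagent.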
Background: Quantitative high-throughput screening tests each substance at several concentrations.

Experiment [2] has as its target Cytochrome P450 3A4 (Homo sapiens) (UniProt P08684). As to the kind of experiment: Cytochrome P450 family 3 subfamily A member 4 (CYP3A4) small molecule antagonists: luciferase qHTS assay (AID 1645841). Also: nearly all actives have a fitted effect of over 45% in size. The gist of the method: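 P450-Glo CYP3A4 enzyme with proluciferin substrate preincubated 10 min with compound at room temperature, then NADPH regeneration 1 h. Luciferin detection reagent added for 20 min; luminescence recorded. Ketoconazole positive control.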

Experiment [3] deals with Cytochrome P450 2C9 (Homo sapiens) (UniProt P11712). As to the kind of experiment: Cytochrome P450 family 2 subfamily C member 9 (CYP2C9) small molecule antagonists: luciferase biochemical (cell-free) qHTS assay (AID 1645842). Also: nearly all actives have a fitted effect of over 55% in size. The gist of the method:
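P450-Glo CYP2C9 system: proluciferin substrate with enzyme in mix containing 0.4% BSA, 10 min at room temperature, then NADPH regeneration solution added and incubated 1 h at 37C. Detection reagent stopped reaction; luminescence read after 20 min as RLU.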

The nature of experiment [4]: Primary qHTS for inhibitors of nuclear receptor binding SET domain protein 2 (NSD2) in an isogenic RCH-ACV NSD2 p.E1099K mutant (9B) (AID 1645876; active = well fitted curve in the direction sought with a large enough effect; an effect the other way counts as inactive or inconclusive; also: nearly all actives have a fitted effect of over 70% in size).
Experiment [5] in a line: Primary qHTS for inhibitors of nuclear receptor binding SET domain protein 2 (NSD2) in an RCH-ACV wild type WT cells (2C) (AID 1645877; active = well fitted curve in the direction sought with a large enough effect; an effect the other way counts as inactive or inconclusive; also: nearly all actives have a fitted effect of over 70% in size).
Potency is read from the fitted curve at half-maximal effect.

Cytochrome P450 2C9 (Homo sapiens), sequence (P11712 whole entry, looked up): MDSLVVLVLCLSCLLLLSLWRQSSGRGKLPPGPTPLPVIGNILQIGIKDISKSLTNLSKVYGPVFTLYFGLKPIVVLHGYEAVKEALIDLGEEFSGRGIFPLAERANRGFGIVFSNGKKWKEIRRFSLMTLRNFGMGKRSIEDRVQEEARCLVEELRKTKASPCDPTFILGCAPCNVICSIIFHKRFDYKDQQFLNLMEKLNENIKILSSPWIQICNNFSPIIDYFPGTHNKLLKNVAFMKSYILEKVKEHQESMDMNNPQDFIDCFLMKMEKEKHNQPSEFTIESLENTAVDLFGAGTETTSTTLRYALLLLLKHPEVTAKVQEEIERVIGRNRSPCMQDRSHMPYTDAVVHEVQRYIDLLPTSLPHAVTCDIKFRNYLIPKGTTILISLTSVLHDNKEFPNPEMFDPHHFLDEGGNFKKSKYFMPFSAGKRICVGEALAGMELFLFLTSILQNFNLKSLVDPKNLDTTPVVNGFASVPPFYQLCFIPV
Cytochrome P450 2D6 (Homo sapiens), sequence (P10635 whole entry, looked up): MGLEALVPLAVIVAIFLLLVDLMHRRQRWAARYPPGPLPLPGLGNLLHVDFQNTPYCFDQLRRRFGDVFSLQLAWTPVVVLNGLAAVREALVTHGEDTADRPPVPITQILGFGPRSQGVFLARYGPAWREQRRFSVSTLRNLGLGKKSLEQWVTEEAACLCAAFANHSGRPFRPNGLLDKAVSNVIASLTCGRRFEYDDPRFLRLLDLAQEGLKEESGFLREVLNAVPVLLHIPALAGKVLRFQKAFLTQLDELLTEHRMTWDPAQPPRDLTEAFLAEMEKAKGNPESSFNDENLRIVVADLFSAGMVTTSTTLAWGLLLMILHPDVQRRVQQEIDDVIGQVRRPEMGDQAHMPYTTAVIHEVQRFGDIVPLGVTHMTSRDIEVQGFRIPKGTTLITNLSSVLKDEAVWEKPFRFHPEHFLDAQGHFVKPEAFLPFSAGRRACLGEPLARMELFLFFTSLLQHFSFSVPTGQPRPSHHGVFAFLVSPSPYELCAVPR
Cytochrome P450 3A4 (Homo sapiens), sequence (P08684 whole entry, looked up): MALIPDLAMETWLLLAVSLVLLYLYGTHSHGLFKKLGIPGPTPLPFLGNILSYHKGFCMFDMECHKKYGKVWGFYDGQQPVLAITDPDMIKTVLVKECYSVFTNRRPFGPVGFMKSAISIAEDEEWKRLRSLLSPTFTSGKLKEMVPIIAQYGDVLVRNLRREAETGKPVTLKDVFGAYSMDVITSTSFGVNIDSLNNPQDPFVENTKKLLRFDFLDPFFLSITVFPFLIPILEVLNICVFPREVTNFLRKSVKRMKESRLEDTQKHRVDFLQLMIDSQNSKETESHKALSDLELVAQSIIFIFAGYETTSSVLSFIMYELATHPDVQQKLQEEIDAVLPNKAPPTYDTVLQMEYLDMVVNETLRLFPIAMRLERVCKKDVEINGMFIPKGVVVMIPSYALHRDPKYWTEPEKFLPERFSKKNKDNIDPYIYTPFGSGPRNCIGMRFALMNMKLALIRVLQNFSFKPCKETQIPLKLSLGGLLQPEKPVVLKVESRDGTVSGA

As to `Cc1c(O)cc2c(c1C)O[C@](C)(CCC[C@H](C)CCC[C@H](C)CCCC(C)C)CC2`, the Potency result in experiment [1] was “inactive”.

Consider `CC1(C)OC[C@H](NC(=O)Nc2ccc(Br)cc2Br)[C@H](c2ccccc2)O1`, for which the Potency entry in experiment [1] is “inactive”.

For `CCCn1ncc(CN2CCCC(C(=O)c3cccc(OC(C)C)c3)C2)c1C` (stereo unspecified), the Potency in experiment [1] is 0.338 µM (active).

Regarding `Nc1nc(OCc2cc(Br)cs2)c2[nH]cnc2n1`, the Potency in experiment [1] is 6.74 µM (active).

`O=C(CNC(=O)c1cccc(C(F)(F)F)c1)N[C@@H]1CCN(Cc2ccc(Cl)cc2)C1`: the Potency in experiment [1] is 0.0535 µM (active).

With `O=C(Nc1ccccc1Br)NC1CCN(c2ccc(C(F)(F)F)cn2)C1` (stereo unspecified), the Potency in experiment [1] is 10.7 µM (active).

Take `COC[C@H](c1ccc(C(F)(F)F)cc1)N1CCN(C2(C)CCN(C(=O)c3c(C)ncnc3C)CC2)C[C@H]1C`: in experiment [1], the Potency was 16.9 µM (active).

On to `CCOc1cn(-c2ccc(F)cc2C)nc1C(=O)Nc1ccc(Oc2ccnc3cc(OC)c(OC)cc23)c(F)c1`, for which the Potency result in experiment [1], in experiment [2] and in experiment [3] was “inactive” throughout. For the same molecule, the Potency in experiment [4] and in experiment [5] was 4.09 µM (active) throughout.

As to `O=[N+]([O-])c1cn2c(n1)OC[C@@H](OCc1ccc(-c3ccc(OC(F)(F)F)cc3)nc1)C2`, the Potency result in experiment [1] is “inactive”.

Take `O=C(c1cc(Cc2n[nH]c(=O)c3ccccc23)ccc1F)N1CCCNCC1`: the Potency result in experiment [1] was “inactive”.

In the case of `CNC(=O)c1ccc2c(c1)CCO[C@H]2CCN1CCN(c2ccc(OC)cc2)CC1`, the Potency result in experiment [1], in experiment [2], in experiment [4] and in experiment [5] was “inactive” throughout.

As for `CC1(C)S[C@@H]2[C@H](NC(=O)C(C(=O)Oc3ccc4c(c3)CCC4)c3ccccc3)C(=O)N2[C@H]1C(=O)O` (stereo partly specified), in experiment [1], the Potency entry was “inactive”.

With `C=CC(=O)N1CCC(Oc2cc3c(Nc4ccc(Cl)c(Cl)c4F)ncnc3cc2OC)CC1`, the Potency in experiment [1] was 2.68 µM (active); in experiment [2], 0.239 µM (active); in experiment [3], 9.52 µM (active); in experiment [4] it was 4.68 µM (active); in experiment [5] it was 4.68 µM (active).

Consider `CC#C[C@@H](CC(=O)O)c1ccc(OCc2cccc(-c3ccc(C(F)(F)F)cc3)c2)cc1`, for which the Potency entry in experiment [1] was “inactive”.

As for `COc1ccccc1N1CCN(CC[C@@](C)(C(=O)C2CCCCC2)c2ccccc2)CC1`, the Potency in experiment [1] was 12 µM (active); in experiment [2] it was 6.01 µM (active); in experiment [3], 8.49 µM (active); in experiment [4] it was 16.3 µM (active); in experiment [5], 18.3 µM (active).

For `CCCN(CCc1ccsc1)C1CCc2c(O)cccc2C1` (stereo unspecified), the Potency in experiment [1] was 0.338 µM (active).

For `CN(C)c1cccc(Oc2cnc(Nc3cccc(O)c3)nc2)c1`, in experiment [1], the Potency is 21.3 µM (active).

In the case of `COc1cccc(N2CCN(C3=Nc4c(F)cccc4[C@H](CC(=O)O)N3c3cc(C(F)(F)F)ccc3OC)CC2)c1`, the Potency result in experiment [1] was “inactive”.

As to `C=CC(=O)N1CC(N2CCN(C(=O)CNc3cc(C4CC4)c(Cl)cc3O)CC2)C1`, the Potency result in experiment [1] was “inactive”.

Consider `CC1(NC(=O)c2ccc(C#Cc3cccc(F)c3)cn2)COC1`, for which the Potency result in experiment [1] is “inactive”.

For `C=C(C)Cn1c(SCC(=O)c2cccs2)nc2sc3c(c2c1=O)CCCC3`, the Potency entry in experiment [1] is “inactive”.

In the case of `COc1ccc(C#Cc2ccc(C(=O)N3CCC[C@@H](O)C3)c(F)c2)cc1`, the Potency result in experiment [1] was “inactive”.

As to `O=C1Nc2nc(-c3c(O)cccc3OCC3CC3)cc([C@@H]3CCCNC3)c2CO1`, the Potency was 19 µM (active) in experiment [1], 5.78 µM (active) in experiment [4] and 5.15 µM (active) in experiment [5]. The Potency result in experiment [2] was “inactive”.

For `FC(F)(F)c1ccc(/C=C/c2nc(COc3ccc(CCCCn4ccnn4)cc3)co2)cc1`, in experiment [1], the Potency result is “inactive”.

For `CC(C)(N)c1ncc(-c2ccc(OC(F)(F)F)cc2)[nH]1`, the Potency in experiment [1] was 23.9 µM (active).

For `CCNC(=O)N1CCCN(c2ccc(C(=O)NCCc3ccc(Cl)cc3Cl)cc2NC(=O)c2cccc(Cl)c2)CC1`, the Potency in experiment [1] is 4.77 µM (active).

As to `CCN(CC)CCCS(=O)(=O)N[C@H](CCc1ccccc1)c1nc(Cc2ccc(Br)cc2)no1`, the Potency in experiment [1] was 6.01 µM (active).

Turning to `COc1cc(N(C)CCN(C)C)c(N)cc1Nc1nccc(-c2cn(C)c3ccccc23)n1`, the Potency in experiment [1] was 19 µM (active).

In the case of `Fc1ccc(CN2CCC(Nc3ccc(C(F)(F)F)nn3)CC2)cc1F`, in experiment [1], the Potency is 1.2 µM (active). The Potency result in experiment [2], in experiment [4] and in experiment [5] was “inactive” in each case.

Take `CC(C)(C)c1ccc2c(c1)CC[C@H]2NC(=O)Nc1cccc2[nH]ncc12`: the Potency entry in experiment [1] was “inactive”.

In the case of `COc1ccc(CCN(C)CCCOc2nsc(-c3ccccc3)n2)cc1OC`, the Potency in experiment [1] was 1.51 µM (active).

As for `O=S(O)CO`, in experiment [1], the Potency result was “inactive”.

In the case of `O=C(NC1CCC1)c1ccc(C#Cc2cccc(F)c2)nc1`, the Potency entry in experiment [1], in experiment [2], in experiment [3] and in experiment [4] was “inactive” each time.

As for `O=C(CN1C2=NCCN2c2ccccc21)c1ccc(-c2ccccc2)cc1`, the Potency in experiment [1] was 4.77 µM (active); in experiment [4], 11.5 µM (active); in experiment [5], 6.49 µM (active). Besides, in experiment [2], the Potency entry is “inactive”.

For `O=C(Nc1ccc2[nH]c(=O)oc2c1)C(=O)N1CCC(Cc2ccc(F)cc2)CC1`, in experiment [1], the Potency was 21.3 µM (active).

Regarding `COc1ccc(Sc2ccc(NC(=O)c3ccccc3Cl)cc2C#N)cc1`, the Potency entry in experiment [1] was “inactive”.

With `Cc1cc(F)ccc1-c1nc(NCCN=C(N)NC#N)nc2c1ccc(=O)n2-c1c(F)cccc1F`, the Potency in experiment [1] was 19 µM (active).

Consider `COC(=O)c1ccc2c(c1)nc(NC(=O)c1ccccc1)n2CCCc1ccccc1`, for which the Potency result in experiment [1], in experiment [2], in experiment [4] and in experiment [5] was “inactive” throughout. Moreover, the Potency in experiment [3] is 23.9 µM (active).

As for `O=c1[nH]c([C@@H]2CCCN2)nc2c1oc1ccc(Cl)cc12`, the Potency result in experiment [1], in experiment [2] and in experiment [3] was “inactive” throughout. In addition, the Potency in experiment [4] is 9.16 µM (active); in experiment [5], 4.59 µM (active) and 10.5 µM (active).

On to `CC(C)(C)OC(=O)c1ncn2c1C(C)(C)Nc1ccccc1-2`, for which, in experiment [1], the Potency entry was “inactive”. Further, the Potency in experiment [3] is 10.7 µM (active).
